Bioassay records as filed in PubChem.
PPC-1+TRAIL kill = compounds killing PPC-1 cancer cells with TRAIL present (potentiator screen, no TRAIL-free arm); PPC-1 cells + TRAIL, ATPLite viability luminescence; cell killing (% activity), % at 4 µM or 5 µM; 220,000 compounds, 0.41% hits; AID 1443;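 active means cell killing above 50% in the first pass at 4 µM, then a duplicate retest at 5 µM averaging 50% or more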;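 further: plate controls were cells with TRAIL plus DMSO for no effect and medium-only wells lacking cells for full effect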
SENP8 block-1 = blocks the human protease SENP8. Q96LD8. AID 2540. 330,000 compounds, 1.2% hits. inhibition, % at 10 µM. purified SENP8, Z-RLRGG-aminoluciferin cleavage, luminescence; in the data active means inhibition above about 50%
Target sequence (Q96LD8 whole entry, looked up): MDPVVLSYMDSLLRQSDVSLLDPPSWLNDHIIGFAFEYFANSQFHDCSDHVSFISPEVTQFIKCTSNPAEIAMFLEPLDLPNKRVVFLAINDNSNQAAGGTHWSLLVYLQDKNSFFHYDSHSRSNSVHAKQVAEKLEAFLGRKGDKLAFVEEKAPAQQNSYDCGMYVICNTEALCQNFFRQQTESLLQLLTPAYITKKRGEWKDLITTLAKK
SENP6 block = blocks the human protease SENP6 | 330,000 compounds, 1.8% hits | Recombinant SENP6 catalytic domain, aminoluciferin luminescence | AID 2599 | inhibition, % at 10 µM | Q9GZR1;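 active means inhibition above about 50% at the single tested dose, limit read from the data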;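 further: plate controls were DMSO wells with enzyme for no effect and DMSO wells lacking enzyme for full effect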
SENP8 block-2 = blocks human SENP8 cleavage of Nedd8 substrate; Q96LD8; recombinant SENP8, Nedd8 substrate fluorescence; inhibition, % at 20 µM; 360,000 compounds, 0.64% hits; AID 602440; in the data active means inhibition mostly above about 40%, no sharp cut-off; inactive means mostly below about 27%
SENP7 inh = SENP7 protease inhibition; Q9BQF6; 330,000 compounds, 1.5% hits; inhibition, % at 5 µM; recombinant SENP7, Z-RLRGG-aminoluciferin luminescence, 40 min;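 active means inhibition above about 50% at the single test dose, limit read from the data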;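 further: plate controls were DMSO with enzyme for no effect and no enzyme buffer wells for full effect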
Target sequence (Q9BQF6 706-1050 limits assumed): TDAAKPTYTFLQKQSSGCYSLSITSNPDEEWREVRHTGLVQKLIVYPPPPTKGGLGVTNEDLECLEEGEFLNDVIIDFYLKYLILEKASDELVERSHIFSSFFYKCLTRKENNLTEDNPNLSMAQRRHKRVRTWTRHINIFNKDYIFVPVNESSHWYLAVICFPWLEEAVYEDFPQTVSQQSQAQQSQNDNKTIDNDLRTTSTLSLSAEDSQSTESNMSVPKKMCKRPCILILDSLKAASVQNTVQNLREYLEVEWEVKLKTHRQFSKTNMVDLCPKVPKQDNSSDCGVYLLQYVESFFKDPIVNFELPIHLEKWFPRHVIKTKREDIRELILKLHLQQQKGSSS
TRAIL sens C8 = sensitizes caspase-8 expressing cells to TRAIL | inhibition (viability loss, TRAIL sensitization), % at 10 µM | AID 624354 | NB7+C8 cells + TRAIL, ATPlite viability luminescence | 360,000 compounds, 1% hits;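 active means compounds causing at least 50% loss of cell viability in the single-dose screen, relative to plate controls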
SENP8 confirm = human SENP8 inhibition, confirmed. shares compounds with SENP7 inh. Recombinant SENP8, Z-RLRGG-aminoluciferin luminescence, 60 min. inhibition, % at 12.5 µM. 6,200 compounds, 40% hits;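 active means mean inhibition across replicates above about 50%, limit read from the data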
SENP6 confirm = human SENP6 inhibition, confirmed; shares compounds with SENP7 inh; recombinant SENP6, Z-RLRGG-aminoluciferin luminescence; inhibition, % at 12.5 µM; 6,200 compounds, 58% hits
SENP7 confirm = confirmation of human SENP7 protease inhibitors; inhibition, % at 12.5 µM; 6,200 compounds, 69% hits; shares compounds with SENP7 inh; recombinant SENP7, Z-RLRGG-aminoluciferin luminescence, 40 min; AID 488917
Casp3 SENP sel = inhibits human caspase-3 in SENP selectivity test; shares compounds with SENP7 inh; purified caspase-3, Z-DEVD-aminoluciferin luminescence, 60 min; inhibition, % at 12.5 µM; 6,200 compounds, 60% hits;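 active means mean inhibition above about 50%, limit read from the data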;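 further: plate controls were enzyme with DMSO for no effect and wells without caspase-3 for full effect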
Luc interf = interferes with luciferase luminescence in SENP counter-screen; inhibition, % at 12.5 µM; shares compounds with SENP7 inh; Pre-incubated SENP8/Z-RLRGG-aminoluciferin, luciferase luminescence interference; 6,200 compounds, 39% hits;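 active means mean inhibition above about 50% when retested at one dose, limit read from the data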;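 further: plate controls were DMSO wells with completed reaction for no effect and substrate without enzyme for full effect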
* = called active by the depositor; i = inactive; . = not tested or not shown. An excerpt weighted towards active compounds, which were near 3% of everything screened.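 How the source made its calls, unless noted: active means mean inhibition above about 50% in the one-dose retest (limit read from the data); inactive means the rest.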

SMILES	PPC-1+TRAIL kill	SENP8 block-1	SENP6 block	SENP8 block-2	SENP7 inh	TRAIL sens C8	SENP8 confirm	SENP6 confirm	SENP7 confirm	Casp3 SENP sel	Luc interf
O=C(Nc1ccccn1)c1ccc(Br)s1	.	37.8	66.9*	7.7	65.2*	15.2	65.5*	62.6*	88.2*	76.3*	66.8*
CCOC(=O)c1sc2ccccc2c1OC(=O)c1ccc(C)cc1	-6.5	-5.9	-1.8	6.9	-9.7	9.3	.	.	.	.	.
CC(C)c1ccc(Nc2nnc(SCC(=O)NCC3CCCO3)s2)cc1 (centres undefined)	.	-1.4	-6.0	9.1	6.2	39.5	.	.	.	.	.
COc1ccc(C(=O)c2ccc(OC)c(OC)c2)cc1OC	5.5	-8.2	1.6	9.1	-12.8	-3.4	.	.	.	.	.
CN(C)c1ccc(/C=N\Nc2ccccn2)cc1	.	33.8	68.1*	-172.5	54.2*	32.0	58.0*	56.9*	86.2*	67.8*	28.5
CC1CCN(c2ccc(-c3cccc(NC(=O)c4ccco4)c3)nn2)CC1	.	59.3*	79.4*	-17.1	73.6*	86.3*	66.4*	69.4*	88.0*	66.3*	38.4
O=C(Nc1nc2ccccc2[nH]1)c1cccs1	46.9	44.5	17.0	-19.1	69.4*	43.6	42.7	72.6*	88.8*	87.5*	10.1
CN=C1S/C(=C\c2ccc(O)c(Br)c2)C(=O)N1C	.	96.8*	97.0*	-9.7	100.0*	6.3	98.7*	100.0*	102.1*	98.3*	80.4*
CCc1ccc(NSc2ccccc2[N+](=O)[O-])cc1	5.9	2.5	-15.0	25.6	55.9*	14.1	6.9	7.7	-6.6	-0.3	1.4
Cc1cc(C(=O)Nc2ccc(N3CCCCC3)cc2)no1	16.9	37.9	50.0	10.6	53.5*	39.8	16.8	55.9*	77.0*	80.9*	19.1
CCOc1cc(Br)c(CN2C(=O)NC3(CCCCCC3)C2=O)cc1OCC	.	1.0	-4.4	10.5	2.2	11.3	.	.	.	.	.
COc1ccc(C(=O)Nc2nccs2)cc1	.	14.5	51.9*	22.0	33.4	29.6	30.4	26.2	63.1*	63.8*	45.5
CC1=NN(c2ccc(Br)cc2)C(=O)/C1=C/c1cccs1	-5.3	0.6	74.8*	43.2*	69.7*	-5.0	-28.4	-14.0	-7.4	-9.6	-8.6
c1ccc(C2=NNC(=NC3CC3)SC2)cc1	32.7	94.5*	93.1*	10.0	93.1*	17.3	96.5*	97.1*	102.4*	98.5*	95.4*
Cc1ccc(NC(=O)COc2ccccc2[N+](=O)[O-])nc1	32.3	50.0	72.3*	3.7	69.5*	60.4*	15.2	41.5	81.4*	79.1*	7.1
COc1ccc2[nH]c3c(=O)n(CCCC(=O)NC4CCCCC4C)c(=S)[nH]c3c2c1 (centres undefined)	.	-7.5	-11.0	-101.1	-15.2	-3.3	.	.	.	.	.
COc1cc(C(c2c(C)[nH][nH]c2=O)c2c(C)[nH][nH]c2=O)ccc1OC(C)C	13.7	-12.2	-16.2	29.3	-9.3	-10.0	.	.	.	.	.
C[C@@H]1CN(c2c(F)c(N)c3c(=O)c(C(=O)O)cn(C4CC4)c3c2F)C[C@H](C)N1	17.6	.	.	.	.	.	.	.	.	.	.
O=C(O)c1ccc(N/N=C/c2ccnc3ccccc23)cc1	2.2	81.9*	91.1*	10.9	91.8*	-7.8	77.0*	90.5*	92.2*	68.6*	10.5
c1ccc(-c2ccc(-n3ccnc3)cc2)cc1	0.0	35.7	53.3*	-7.0	5.7	18.0	39.9	33.4	72.3*	56.4*	63.0*
CCCCn1c(N)c(N(Cc2ccccc2OC)C(=O)C(C)Oc2cccc(Cl)c2)c(=O)[nH]c1=O (centres undefined)	.	.	.	10.8	.	2.0	.	.	.	.	.
O=C(Cc1ccc(Cl)cc1)Nc1ccccc1Sc1ccccc1	0.0	1.7	-5.6	6.8	-6.4	19.5	.	.	.	.	.
CCn1cc(Br)c(C(=O)Nc2ccc(C(=O)OC(C)C)cc2)n1	3.1	9.5	16.8	4.1	6.0	-1.0	.	.	.	.	.
Cc1ccccc1N=Nc1c(C)[nH]n(C(N)=S)c1=O	8.4	60.2*	82.3*	7.7	40.5	-5.6	2.1	33.8	36.7	49.1	10.1
O=C(Cn1cc([N+](=O)[O-])cn1)Nc1cccnc1	-0.8	-6.4	-6.1	-0.1	8.3	5.2	.	.	.	.	.
SMILES	PPC-1+TRAIL kill	SENP8 block-1	SENP6 block	SENP8 block-2	SENP7 inh	TRAIL sens C8	SENP8 confirm	SENP6 confirm	SENP7 confirm	Casp3 SENP sel	Luc interf
COc1ccc(CN=C2NN=C(c3ccc(Cl)cc3)CS2)cc1	15.5	-4.6	-8.3	15.2	-7.4	9.8	.	.	.	.	.
COc1ccc(OC)c(C2=NOC(C(=O)Nc3cc(C)on3)C2)c1 (centres undefined)	4.2	-10.5	-18.1	-156.5	-2.2	-22.3	.	.	.	.	.
COc1cccc(/C=N/Nc2c(Cl)cncc2Cl)c1O	.	66.4*	75.6*	15.2	61.8*	9.2	74.1*	71.0*	89.8*	65.0*	72.1*
Cc1ccc(N=Cc2c(O)c3ccccc3oc2=O)cc1F	.	35.1	-10.6	-199.5	70.0*	6.2	31.4	24.7	33.3	9.1	18.1
Cc1cn2nc(N)c3ccccc3c2n1	18.3	-1.9	-3.4	i	-4.0	17.0	.	.	.	.	.
COc1ccc(-n2nc3cc(N)c(Br)cc3n2)cc1	.	74.3*	84.5*	-357.9	67.4*	17.6	25.5	67.4*	88.9*	36.0	8.4
COC(=O)c1sccc1-n1cccc1C(=O)C(=O)Nc1ccc(F)cc1	10.2	-8.4	-48.0	10.6	-14.3	-0.6	.	.	.	.	.
CCOc1cccc(C(=O)Nc2ccc(NC(=O)c3ccccc3)c(C)c2)c1	.	77.1*	78.0*	26.3	78.1*	9.8	12.5	23.8	43.0	86.5*	0.9
Cc1ccc2c(c1)C(N1CCCC1=O)CC(c1ccco1)N2 (centres undefined)	-17.1	95.4*	93.8*	-473.2	-7.9	47.6*	22.3	81.7*	100.4*	95.1*	17.2
CCC1(c2ccc(F)cc2)NC(=O)N(CC(=O)Nc2ccc(-c3nc4ccc(C)cc4s3)cc2)C1=O (centres undefined)	34.9	-11.7	58.2*	-265.7	-1.3	33.5	2.8	-3.4	13.9	17.5	17.3
O=C(OCC(=O)N1CCc2ccccc21)c1ccccc1F	.	33.5	58.1*	10.4	42.9	-10.4	43.1	37.8	75.6*	64.3*	5.2
